SMILES strings stand for the structures. Active and inactive are the calls of the source. The call rests on the fitted dose curve; in most records, active means well fitted curve in the direction sought with a large enough effect in the repeat runs; inconclusive means weak or mixed curves; inactive means flat fitted curve, though single readings scatter.

The assay can be described thus: qHTS assay to test for compound auto fluorescence at 535 nm (green) in HEK293 cell free culture (AID 720682). Particulars: cell-free medium, green autofluorescence 485/535 nm; series mostly up to 91.3 µM. The source says:
U.S. Tox21 Program National Center for Advancing Translational Sciences [NCATS] NIH Chemical Genomics Center [NCGC] U.S. Environmental Protection Agency [EPA] National Institutes of Environmental Health Sciences [NIEHS] National Toxicology Program [NTP] U.S. Food and Drug Administration [FDA] Tox21 Assay Overview: Compound auto fluorescence often interferes with screening of the compound library against various biological targets and signaling pathways. Some of these compounds may have fluorophoric properties. Such properties may interfere with the assay outputs resulting in false positives and/or negatives. To decrease such complications and ensure the compound activities are relevant in terms of biological response, the Tox21 10K compound library was screened for auto fluorescence. From the fluorophores used as reporter signals in our screening assays, the auto fluorescence equivalencies of compounds against three fluorophores have been evaluated: Triamterene, Fluorescein and Rose Bengal sodium for blue, green and red fluorescence, respectively. The fluorescence intensities were measured using Excitation/Emission wavelengths at 405/460nm, 485/535nm and 540/590nm for blue, green and red labels, respectively. This assay includes the green fluorescence data.
Tox21 Assay Protocol Summary: 5 uL of culture medium (DMEM containing 10% FBS) per well was dispensed into black wall/clear bottom 1536-well plates using a Multidrop Combi Dispenser (ThermoFisher Scientific, Waltham, MA). After 23 nL compound or DMSO vehicle was transferred into assay plate by a pintool work station (Kalypsys, San Diego, CA), fluorescence intensities in the assay plates were measured by an Envision (PerkinElmer, Shelton, CT) plate reader using three labels for measuring blue, green and red fluorescence at […] 460, 535 and 590nm respectively.
For the compound `CC1(C)OC[C@@H]2O[C@@]3(C(=O)O)OC(C)(C)O[C@H]3[C@@H]2O1`, the compound was called inactive.

For `Nc1nc(N)nc(-c2ccccc2)n1`, the result was inactive.

As for `CCNc1ccccc1`, the result was inactive.

`Cc1ccc([N+](=O)[O-])cc1S(=O)(=O)O`: the compound was classed as inactive.

With `O=C1C(c2[nH]c3ccccc3c2O)=Nc2ccccc21`, the outcome was inactive.

As for `OC1C(O)C(O)C(O)C(O)C1O` (stereo not given), the result was inactive.

Turning to `O=S(=O)(O)c1ccc(N=Nc2c(O)ccc3cc(S(=O)(=O)O)ccc23)cc1`, the compound was classed as inactive.

In the case of `CCCCCCC=O`, the call was inactive.

On to `c1ccc(Oc2ccccc2)cc1`, for which the outcome was inactive.

For the compound `COCCOC(=O)c1ccccc1C(=O)OCCOC`, the outcome was inactive.

For the compound `N#Cc1ccccc1`, the outcome was inactive.

As to `CC(C)CCCCCCCOC(=O)CCCCC(=O)OCCCCCCCC(C)C`, the outcome was inactive.

Turning to `C[C@]12CCC(=O)C=C1CC[C@@H]1[C@@H]2[C@@H](O)C[C@@]2(C)[C@H]1CC[C@]2(O)C(=O)CO`, the call was inactive.

As for `O=C(O)c1ccccc1C(=O)O`, the result was inactive.

On to `C=CC[N+](C)(C)CC=C`, for which the compound was called inactive.

With `O=C1c2ccccc2CCc2ccccc21`, the call was inactive.

As for `CC(C)(C)c1cc(Cc2cc(C(C)(C)C)c(O)c(C(C)(C)C)c2)cc(C(C)(C)C)c1O`, the compound was classed as inactive.

On to `CC(=O)OC1CC(C)OC(C)O1` (stereo not given), for which the outcome was inactive.

As to `CC(=O)OCc1ccccc1`, the result was inactive.

In the case of `CC(=O)c1ccc(O)cc1`, the compound was called inactive.

In the case of `CCNC(=S)NCC`, the compound was called inactive.

Take `O=C1CCCC1`: the compound was called inactive.

Regarding `N[C@H](Cc1c[nH]c2ccccc12)C(=O)O`, the compound was classed as inactive.

With `O=C(OCC1CCC2OC2C1)C1CCC2OC2C1` (stereo not given), the call was inactive.

In the case of `CC(C)(C#N)c1cc(Cn2cncn2)cc(C(C)(C)C#N)c1`, the compound was called inactive.

In the case of `CCCCOC(=O)c1ccc(N)cc1`, the result was inactive.

On to `C[C@]12CC[C@@H]3c4ccc(O)cc4CC[C@H]3[C@@H]1C[C@@H](O)[C@@H]2O`, for which the outcome was inactive.

Regarding `C=C(C)CNCC`, the compound was called inactive.

Regarding `OCc1cccc(Oc2ccccc2)c1`, the result was inactive.

As for `CCOC(=O)n1ccn(C)c1=S`, the result was inactive.

`CNC(=S)N(C)C`: the compound was called inactive.

On to `CC(C)OC(=O)COc1ccc(Cl)cc1Cl`, for which the compound was called inactive.

Take `CCCCC(C=O)CC` (stereo not given): the call was inactive.

As to `CC(C)CC(C)O` (stereo not given), the compound was classed as inactive.

Consider `CCOCCOCCOCCO`, for which the call was inactive.

In the case of `CCOCC(=O)O`, the compound was called inactive.

Regarding `COCCCN`, the outcome was inactive.

Turning to `COc1ccc(CCC(C)=O)cc1`, the result was inactive.

Take `CN1C(=O)CC[C@H]1c1cccnc1`: the compound was called inactive.

Regarding `CCCCCCO`, the outcome was inactive.

For the origin of these results see PubChem BioAssay (Tox21).
